Screening data as filed in PubChem.
TcdB GH inh – TcdB glycohydrolase inhibition | P18177 | inhibition, % at 9.99 µM | 350,000 tested, 0.24% active | TcdB glycohydrolase enzymatic assay, plate reader | AID 652162; in the data active means inhibition above about 10%
DUSP3 inh – DUSP3 (human) phosphatase inhibition. 290,000 tested, 0.52% active. P51452. recombinant VHR phosphatase, pNPP absorbance. AID 1654. inhibition, % at 13.3 µM; in the data active means inhibition above about 50%
SARS 3CLpro inh – SARS-CoV 3CLpro protease inhibition; recombinant SARS-CoV 3CLpro, quenched FRET peptide cleavage; 290,000 tested, 0.14% active; P0C6X7; inhibition, % at 6 µM; in the data active means inhibition above about 12%
Vc quorum ag-1 – inducers of Vibrio cholerae quorum light production without autoinducers; V. cholerae BH1578 lux reporter, luminescence, 6 h; activation, % at 18.7 µM; 350,000 tested, 0.16% active; AID 588436; in the data active means activation mostly above about 9.7%, no sharp cut-off
CCHF vOTU inh – CCHFV vOTU protease inhibition; Pep-AMC fluorescence; inhibition, % at 11.5 µM; 370,000 tested, 0.55% active; AID 651958; in the data active means inhibition above about 30%; further: 0% = vehicle wells with enzyme and 100% = no enzyme wells
PriA SSB inh – inhibitors of Klebsiella pneumoniae PriA binding to SSB C-terminal tail; AlphaScreen SSBct-PriA binding, biotinylated peptide; inhibition, % at 33 µM; 430,000 tested, 0.6% active; in the data active means inhibition mostly above about 37%, no sharp cut-off; inactive means mostly below about 20%;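 further: plate controls were negative control peptide for no effect and reference peptide for full effect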
Vc quorum ag-2 – inducers of V. cholerae quorum light production without autoinducers; shares compounds with Vc quorum ag-1; V. cholerae BH1578 lux reporter, luminescence, 6 h; activation, % at 50 µM; 620 tested, under 10 active; AID 602243; call rule not given here
HeLa 24h tox – HeLa cell viability loss at 24 h; shares compounds with Vc quorum ag-1; CellTiter-Glo ATP luminescence; activity change, negative = cytotoxicity, % at 35 µM; 25 tested, under 10 active; AID 624140;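 active means signal drop with fitted half-maximal concentration at or below twice the highest valid dose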
* marks the source's active call; other numbers are inactive results; i = inactive; / = not tested or not shown; + = active, no number. Sampled rows, rich in hits. Any-hit rate of the full collection: about 1.3%.

SMILES	TcdB GH inh	DUSP3 inh	SARS 3CLpro inh	Vc quorum ag-1	CCHF vOTU inh	PriA SSB inh	Vc quorum ag-2	others
C=CC[C@@H](Cc1ccc(F)cc1)C(=O)OC[C@@H]1CCCN1C(=O)[C@H](CC=C)CC(=O)N(CCO)Cc1ccccc1	0.1	/	/	i	11.1	5.9	/
CCC(CC)C(=O)Nc1c(C(=O)N2CCN(c3ccccc3)CC2)oc2ccccc12	1.9	12.9	5.2	-2.6	10.0	-12.4	/
COCC(=O)Nc1ccc2c(c1)NC(=O)C(C)(C)CO2	/	/	/	/	/	24.0	/
COC(=O)Cc1csc(N=Cc2c(O)n(-c3cccc(C(F)(F)F)c3)c(=O)c3ccccc23)n1	/	/	/	/	/	5.3	/
O=C(C[C@H]1CC[C@H]2[C@@H](COC[C@@H](O)CN2C(=O)c2ccccn2)O1)NC1CCC1	7.6	/	/	/	/	/	/
CC1CCCCN1C(=O)c1ccc(C(=O)N2CCCCC2C)cc1 (stereo unspecified)	/	13.6	-1.6	-3.8	-1.6	-10.8	/
CC(C)n1nnnc1SCC(=O)c1ccc2c(c1)OCCO2	/	15.7	-0.1	+	8.9	-10.1	i
COc1ccccc1NC(=O)COC(=O)c1cn(C)c2ccccc12	-0.1	/	/	+	13.5	-7.4	267.8
C=CCC[C@H](Cc1ccc(F)cc1)C(=O)OC[C@@H](C)NC(=O)[C@H](CC=C)CC(=O)N(CCO)Cc1ccccc1	-0.1	/	/	-0.5	19.6	-4.6	/
O=[N+]([O-])c1cc(S(=O)(=O)N2CCCC2)ccc1NN=C1CCCCC1	-0.2	2.6	-2.5	-0.7	9.2	-9.9	/
CCc1cc(=O)[nH]c(SCC(=O)Nc2cc(C(F)(F)F)ccc2Cl)n1	/	/	/	/	/	-15.0	/
Cc1ccc(C)c(-c2cc3c4nnc(SCC(=O)Nc5cccc(Br)c5)n4ccn3n2)c1	/	/	/	/	/	-15.0	/
COc1cc(/C=C2\C(=O)N(CCC#N)N=C2C)ccc1OCC(=O)Nc1ccccc1	/	-4.8	-0.4	i	17.8	-5.4	/
O=C(Nc1ccc(S(=O)(=O)Nc2ncccn2)cc1)C1CC(=O)N(c2ccccc2)C1 (stereo unspecified)	0.0	/	/	14.3	9.5	-8.5	2.6
CCOc1ccc2cc(C#N)c(SCC(=O)N3CCC(C)CC3)nc2c1	/	4.8	-2.4	14.3	-1.7	6.5	4.5
O=C(NCCC(=O)N1CCN(c2ccc(F)cc2)CC1)c1ccco1	2.4	/	/	12.5	-9.0	-0.2	100.0
COc1ccccc1NC(=O)COC(=O)c1cc(C)oc1C	1.1	/	/	/	1.3	-10.9	i
CCCNC(=O)Cc1ccsc1	/	-0.2	-5.6	12.5	3.2	-0.1	0.1
O=C1C(Cc2ccccc2)Nc2ncnc(N3CCN(c4ccccc4)CC3)c2N1Cc1ccccc1 (stereo unspecified)	0.8	/	/	i	6.3	3.7	/
CCOc1ccc(-c2cc(=O)n(CC(=O)NCc3ccc4c(c3)OCO4)cn2)cc1	/	/	/	/	/	-17.0	/
Cc1ccc(N2CC(C(=O)NCCc3nc(C4CC4)cc(C(F)(F)F)n3)CC2=O)cc1C (stereo unspecified)	/	/	/	/	/	-6.0	/
COc1ccc(OC)c(S(=O)(=O)Nc2ccc(-c3cn4nc(OC)ccc4n3)cc2)c1	/	/	/	/	/	-8.0	/
O=C(COc1cccc(Cl)c1)Nc1ccccc1N1CCCCC1	1.1	/	/	19.3	6.7	-5.2	0.0
COc1ccc(CCNC(=O)COc2cc(Cl)ccc2Cl)cc1OC	/	/	/	/	/	3.0	/
CCC(CC)c1nn2c(N)c(C=C3C=Nc4ccccc43)c(=O)nc2s1	/	/	/	/	/	-5.1	/
SMILES	TcdB GH inh	DUSP3 inh	SARS 3CLpro inh	Vc quorum ag-1	CCHF vOTU inh	PriA SSB inh	Vc quorum ag-2	others
CC(C)c1ccc(CNc2nnnn2C)cc1	0.2	20.4	-0.7	/	9.6	-12.2	i
Cc1ccccc1C(=O)Nc1ccc(-c2nc3ccc(C(=O)c4ccccc4)cc3[nH]2)cc1	/	23.5	-5.8	12.5	-21.7	-12.1	0.0
O=C(O)c1cccc(NN=C2c3ccccc3-c3ccccc32)c1	1.1	5.3	11.0	i	28.7	11.7	/
CCOc1ccc(N2CC(C(=O)Nc3ccc(S(=O)(=O)Nc4ncccn4)cc3)CC2=O)cc1 (stereo unspecified)	/	18.7	-1.0	2.6	13.6	-6.4	/
CCCCNC(=O)CN(c1cccc(Br)c1)S(C)(=O)=O	/	4.4	0.9	32.1*	4.5	2.4	0.1
O=C(NCCOc1ccc2nnc(-c3cccc(F)c3)n2n1)c1c(F)cccc1Cl	/	/	/	/	/	-4.0	/
COCCSc1ccccc1C(=O)Nc1nnc(COC)s1	/	31.8	4.1	12.5	1.4	-9.8	0.0
O=C(c1cc2cc(Cl)ccc2oc1=O)N1CCOCC1	/	25.6	1.0	7.6	5.3	2.1	4.1
COc1ccc2nc(NC(=O)C3COc4ccccc4O3)sc2c1 (stereo unspecified)	-0.4	-7.8	1.0	-0.2	-0.9	-10.7	/
COc1ccc(CNC(=O)c2ccc(Cl)c(S(=O)(=O)N3CCOCC3)c2)cc1OC	-0.9	/	/	57.1*	/	-2.8	0.0
O=C(NC(=S)Nc1ccccc1N1CCCC1)c1ccco1	1.6	23.9	4.8	-0.4	21.3	2.3	/
CN(CC1Cc2ccccc2CO1)C(=O)c1cc(=O)c2ccccc2o1 (stereo unspecified)	/	/	/	/	/	-10.0	/
O=C(Cc1cccs1)Nc1ccc2c(c1)CN(C(=O)C1CC1)CC2	/	/	/	/	/	-13.0	/
O=C(Nc1nnc(-c2ccc3c(c2)OCCO3)o1)C1CCCCC1	1.8	-25.7	-1.3	/	-14.1	0.5	/	HeLa 24h tox=-13.5
COC(=O)Nc1ccc(S(=O)(=O)NCCO)cc1	/	7.8	4.9	12.5	0.8	-6.2	0.0
Cc1ccc(N(C(C)C(=O)N2CCCCC2)S(C)(=O)=O)cc1C (stereo unspecified)	/	26.7	-0.8	25.0*	-0.1	-17.0	0.0
O=C(CN(Cc1ccc(Cl)cc1)S(=O)(=O)c1cccnc1)N1CCc2ccccc21	/	/	/	/	/	-2.0	/
O=C(Nc1c(F)c(F)c(F)c(F)c1F)C1CCCCC1	/	-14.1	-5.4	25.2	10.7	9.2	1.6
O=C(NCCO)c1cccc(-c2cnc3c(Nc4cccc(OC(F)(F)C(F)F)c4)nccn23)c1	0.8	/	/	-0.6	13.9	/	/
CCOC(=O)c1c(NC(=O)COC(=O)Cc2c[nH]c3ccccc23)sc(C(=O)N(C)C)c1C	-1.5	/	/	12.5	4.2	/	0.1
C=CCN(CC=C)S(=O)(=O)c1ccc(C(=O)N2CCCCC2)cc1	/	/	/	/	/	-14.0	/
CN(CC(=O)Nc1ccc(F)c(F)c1F)C(=O)C1CCC1	0.6	/	/	25.0*	-11.4	0.2	3.0
COc1ccccc1NC(=O)c1ccc(Cl)c(S(=O)(=O)N2CCCCC2)c1	-1.0	20.2	-0.7	-0.5	10.8	-17.0	/
COC(=O)/C(=C/Nc1ccccc1)[N+](=O)[O-]	/	38.0	-0.2	-7.1	-10.9	-14.4	/
CCOc1ccc(CC(=O)Nc2ccc3nc(C)n(-c4ccc(F)cc4)c(=O)c3c2)cc1	/	/	/	/	/	-21.0	/
O=C1C(Cl)=C(N2CCC(C(=O)O)CC2)C(=O)c2ccccc21	/	-2.8	-5.8	-5.5	/	-7.7	/
CCOc1ccc(/C(O)=C2/C(=O)C(=O)N(CCOCCO)C2c2ccccn2)cc1 (stereo unspecified)	/	12.0	0.0	14.3	2.8	/	0.2
Cc1ccc(OCC(=O)NC2CCS(=O)(=O)C2)c([N+](=O)[O-])n1 (stereo unspecified)	0.9	/	/	12.5	7.8	4.8	-0.2
CCOC(=O)C1CCCc2c1[nH]c1c(C(=O)O)cccc21 (stereo unspecified)	/	18.7	7.7	12.5	-6.8	1.6	0.6
